# Measured values from the supplement of paper PMC8728848.
# Many of the other results were omitted from the sample, so the strongest signals are more common in it than they were.
# B1: RS2L (Ralstonia solanacearum), B5RXL5_RALSO (protein)
# chain: MAQQGVFTLPANTSFGVTAFANAANTQTIQVLVDNVVKATFTGSGTSDKLLGSQVLNSGSGAIKIQVSVNGKPSDLVSNQTILANKLNFAMVGSEDGTDNDYNDGIAVLNWPLG
# Legend:
# Test in all cases: glycan array binding signal (z-score within array); higher = stronger binding
# Conditions in all cases: glycan notation: IUPAC condensed, linker removed
# [1] = molecular target: Fuc(a1-2)Gal(b1-3)GlcNAc(b1-2)Man(a1-3)[Fuc(a1-2)Gal(b1-3)GlcNAc(b1-2)Man(a1-6)]Man(b1-4)GlcNAc(b1-4)[Fuc(a1-6)]GlcNAc
# In short: (§1)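 The binding signal is a Z-score computed within each array. Data were drawn from 3228 arrays in the Consortium for Functional Glycomics database, restricted to those with a known protein sequence. Scores were averaged over arrays of the same protein sequence at different concentrations or buffers, and over linkers, and negative values can be taken as non-binding.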
# [2] = molecular target: Fuc(a1-2)Gal(b1-3)GlcNAc(b1-3)[Gal(b1-4)GlcNAc(b1-6)]Gal(b1-4)Glc
# In short: as §1
# [3] = molecular target: Fuc(a1-2)Gal(b1-4)GlcNAc(b1-3)GalNAc
# In short: as §1
# [4] = molecular target: Fuc(a1-2)Gal(b1-4)[Fuc(a1-3)]GlcNAc(b1-2)[Fuc(a1-2)Gal(b1-4)[Fuc(a1-3)]GlcNAc(b1-4)]Man(a1-3)[Fuc(a1-2)Gal(b1-4)[Fuc(a1-3)]GlcNAc(b1-2)Man(a1-6)]Man(b1-4)GlcNAc(b1-4)GlcNAc
# In short: as §1
# [5] = molecular target: Fuc(a1-2)[GalNAc(a1-3)]Gal(b1-4)Glc
# In short: as §1
# [6] = molecular target: Fuc(a1-2)[GalNAc(a1-3)]Gal(b1-4)[Fuc(a1-3)]GlcNAc(b1-3)GalNAc
# In short: as §1
# [7] = molecular target: Fuc(a1-3)[Gal(b1-4)]GlcNAc(b1-3)GalNAc
# In short: as §1
# [8] = molecular target: Gal(b1-3)GlcNAc(b1-3)Gal(b1-4)GlcNAc(b1-6)[Gal(b1-3)GlcNAc(b1-3)]Gal(b1-4)Glc
# In short: as §1
# [9] = molecular target: Gal(b1-4)GlcNAc(b1-6)Gal(b1-4)GlcNAc
# In short: as §1
# [10] = molecular target: GalNAc(b1-3)Gal
# In short: as §1
# [11] = molecular target: GalNAc(b1-4)Gal(b1-4)Glc
# In short: as §1
# [12] = molecular target: GalNAc(b1-6)GalNAc
# In short: as §1
# [13] = molecular target: GlcNAc(a1-4)Gal(b1-4)GlcNAc(b1-3)Gal(b1-4)[Fuc(a1-3)]GlcNAc(b1-3)Gal(b1-4)[Fuc(a1-3)]GlcNAc
# In short: as §1
# [14] = molecular target: GlcNAc(b1-3)Gal(b1-3)GalNAc
# In short: as §1
# [15] = molecular target: GlcNAc(b1-3)GalNAc
# In short: as §1
# [16] = molecular target: Kdn(a2-3)Gal(b1-4)Glc
# In short: as §1
# [17] = molecular target: Kdn(a2-6)Gal(b1-4)GlcNAc
# In short: as §1
# [18] = molecular target: Man(a1-2)Man(a1-2)Man(a1-6)[Man(a1-3)]Man
# In short: as §1
# [19] = molecular target: Man(a1-2)Man(a1-3)[Man(a1-2)Man(a1-6)]Man(a1-6)[Man(a1-2)Man(a1-2)Man(a1-3)]Man
# In short: as §1
# [20] = molecular target: Man(a1-2)Man(a1-3)[Man(a1-2)Man(a1-6)]Man(a1-6)[Man(a1-2)Man(a1-2)Man(a1-3)]Man(b1-4)GlcNAc(b1-4)GlcNAc
# In short: as §1
# [21] = molecular target: Man(a1-2)Man(a1-6)[Man(a1-3)]Man(a1-6)[Man(a1-2)Man(a1-2)Man(a1-3)]Man
# In short: as §1
# [22] = molecular target: Man(a1-2)Man(a1-6)[Man(a1-3)]Man(a1-6)[Man(a1-2)Man(a1-2)Man(a1-3)]Man(b1-4)GlcNAc(b1-4)GlcNAc
# In short: as §1
# [23] = molecular target: Man(a1-3)[Man(a1-6)]Man
# In short: as §1
# [24] = molecular target: Man(a1-3)[Man(a1-6)]Man(a1-6)[Man(a1-2)Man(a1-3)]Man(b1-4)GlcNAc(b1-4)GlcNAc
# In short: as §1
# [25] = molecular target: Man(a1-3)[Man(a1-6)]Man(a1-6)[Man(a1-3)]Man
# In short: as §1
# [26] = molecular target: Man(a1-3)[Man(a1-6)]Man(a1-6)[Man(a1-3)]Man(b1-4)GlcNAc(b1-4)GlcNAc
# In short: as §1
# [27] = molecular target: Neu5Ac(a2-3)Gal(b1-3)GalNAc(b1-3)Gal(a1-4)Gal(b1-4)Glc
# In short: as §1
# [28] = molecular target: Neu5Ac(a2-3)Gal(b1-3)GlcNAc
# In short: as §1
# [29] = molecular target: Neu5Ac(a2-3)Gal(b1-4)GlcNAc(b1-2)Man(a1-3)[GlcNAc(b1-2)Man(b1-4)GlcNAc(b1-2)Man(a1-6)]Man(b1-4)GlcNAc(b1-4)GlcNAc
# In short: as §1
# [30] = molecular target: Neu5Ac(a2-3)Gal(b1-4)GlcNAc(b1-6)[Neu5Ac(a2-3)Gal(b1-3)]GalNAc
# In short: as §1
# [31] = molecular target: Neu5Ac(a2-6)Gal(b1-4)GlcNAc(b1-2)Man(a1-3)Man(b1-4)GlcNAc(b1-4)GlcNAc
# In short: as §1
# [32] = molecular target: Neu5Ac(a2-6)GalNAc
# In short: as §1
# [33] = molecular target: Neu5Ac(a2-6)GalNAc(b1-4)GlcNAc
# In short: as §1
# [34] = molecular target: Neu5Ac(a2-8)Neu5Ac(a2-8)Neu5Ac
# In short: as §1
# [35] = molecular target: Neu5Ac(a2-8)Neu5Ac(a2-8)Neu5Ac(a2-8)Neu5Ac(a2-3)[GalNAc(b1-4)]Gal(b1-4)Glc
# In short: as §1
# [36] = molecular target: Neu5Ac(b2-6)Gal(b1-4)GlcNAc
# In short: as §1
# [37] = molecular target: Neu5Gc(a2-3)Gal(b1-4)GlcNAc
# In short: as §1
binder,measurement,setting,value
B1,glycan array binding signal (z-score),[1],0.443
same,glycan array binding signal (z-score),[2],-0.211
same,glycan array binding signal (z-score),[3],-0.205
same,glycan array binding signal (z-score),[4],-0.175
same,glycan array binding signal (z-score),[5],-0.244
same,glycan array binding signal (z-score),[6],-0.233
same,glycan array binding signal (z-score),[7],-0.24
same,glycan array binding signal (z-score),[8],-0.246
same,glycan array binding signal (z-score),[9],-0.255
same,glycan array binding signal (z-score),[10],-0.243
same,glycan array binding signal (z-score),[11],-0.247
same,glycan array binding signal (z-score),[12],-0.243
same,glycan array binding signal (z-score),[13],-0.12
same,glycan array binding signal (z-score),[14],-0.245
same,glycan array binding signal (z-score),[15],-0.249
same,glycan array binding signal (z-score),[16],-0.242
same,glycan array binding signal (z-score),[17],-0.251
same,glycan array binding signal (z-score),[18],6.32
same,glycan array binding signal (z-score),[19],6.92
same,glycan array binding signal (z-score),[20],3.42
same,glycan array binding signal (z-score),[21],5.7
same,glycan array binding signal (z-score),[22],5.97
same,glycan array binding signal (z-score),[23],7.32
same,glycan array binding signal (z-score),[24],6.99
same,glycan array binding signal (z-score),[25],5.11
same,glycan array binding signal (z-score),[26],5.42
same,glycan array binding signal (z-score),[27],-0.25
same,glycan array binding signal (z-score),[28],-0.247
same,glycan array binding signal (z-score),[29],-0.245
same,glycan array binding signal (z-score),[30],-0.254
same,glycan array binding signal (z-score),[31],-0.245
same,glycan array binding signal (z-score),[32],-0.244
same,glycan array binding signal (z-score),[33],-0.242
same,glycan array binding signal (z-score),[34],-0.243
same,glycan array binding signal (z-score),[35],-0.22
same,glycan array binding signal (z-score),[36],-0.252
same,glycan array binding signal (z-score),[37],-0.242
